Assay results reported in PubChem BioAssay AID1159580 (chemical genetic matrix, 2015).
Values joined by “and” are separate entries in the source; they are usually repeats but may differ in a detail not shown here. Equal entries are not always repeated. Hit rate of the full screen: of about 5,500 compounds, about 2,000 (36%) were called active. Another 18% or so got no clear call; they are omitted. Rule as the data show it: active = normalized growth mostly below about 0.91 (no sharp cut-off); inconclusive = no clear call, values can overlap the other calls; inactive = mostly above about 0.92. The list shows a part of the results.

Test: chemical genetic growth profiling, strain panel (AID 1159580);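 also: tested at 20 µM; growth read once vehicle control cultures reached saturation at 30 °C; 1 = growth at the plate median or of vehicle wells; lower values mean less growth of the strain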
Conditions: S. cerevisiae deletion strains, growth OD

Measured: normalized growth

CC1=C(C(C)O)C2=NC1C=c1[nH]c(c(C)c1C(C)O)=Cc1[nH]c(c(CCC(=O)O)c1C)C=c1[nH]c(c(C)c1CCC(=O)O)=C2 (configuration not stated)
inactive: locus YAL013W, strain DEP1, hits give low values 0.937 | locus YAL021C, strain ccr4, hits give low values 0.982 | locus YAL026C, strain drs2, hits give low values 0.988 | locus YAL030W, strain snc1, hits give low values 0.995 | locus YBL061C, strain skt5, hits give low values 0.986 | locus YBR009C, strain hhf1, hits give low values 0.986 | locus YBR021W, strain FUR4, hits give low values 0.998 | locus YBR023C, strain chs3, hits give low values 0.986 | locus YBR171W, strain sec66, hits give low values 0.994 | locus YBR229C, strain ROT2, hits give low values 1 | locus YBR231C, strain swc5, hits give low values 0.988 | locus YBR279W, strain paf1, hits give low values 1.01 | locus YCL011C, strain gbp2, hits give low values 0.994 | locus YCL016C, strain dcc1, hits give low values 0.986 | locus YCL029C, strain bik1, hits give low values 1.02 | locus YCL061C, strain MRC1, hits give low values 0.989 | locus YCL069W, strain vba3, hits give low values 0.99 | locus YCR088W, strain abp1, hits give low values 0.985 | locus YDL005C, strain med2, hits give low values 0.995 | locus YDL035C, strain GPR1, hits give low values 0.976 | locus YDL040C, strain nat1, hits give low values 0.998 | locus YDL074C, strain BRE1, hits give low values 0.956 | locus YDL101C, strain DUN1, hits give low values 0.999 | locus YDL185W, strain tfp1, hits give low values 1 | locus YDL192W, strain arf1, hits give low values 0.989 | locus YDR001C, strain nth1, hits give low values 1 | locus YDR069C, strain doa4, hits give low values 0.999 | locus YDR101C, strain arx1, hits give low values 1.01 | locus YDR137W, strain rgp1, hits give low values 1.04 | locus YDR150W, strain NUM1, hits give low values 0.997 | locus YDR159W, strain sac3, hits give low values 0.946 | locus YDR162C, strain NBP2, hits give low values 0.897 | locus YDR195W, strain ref2 0.935 | locus YDR297W, strain sur2, hits give low values 0.986 | locus YDR318W, strain mcm21, hits give low values 1.01 | locus YDR334W, strain swr1, hits give low values 0.993 | locus YDR335W, strain msn5, hits give low values 1 | locus YDR388W, hits give low values 1.02 | locus YDR392W, strain spt3, hits give low values 0.839 | locus YDR502C, strain sam2, hits give low values 0.977 | locus YEL003W, strain gim4, hits give low values 0.977 | locus YEL037C, strain rad23, hits give low values 1 | locus YEL061C, strain CIN8 (second series), hits give low values 0.996 | locus YEL061C, strain CIN8, hits give low values 0.995 | locus YER015W, strain faa2, hits give low values 1.01 | locus YER016W, strain bim1, hits give low values 0.989 | locus YER110C, hits give low values 1.03 | locus YER111C, strain swi4, hits give low values 0.986 | locus YER155C, strain BEM2 (second series), hits give low values 0.998 | locus YER155C, strain BEM2, hits give low values 0.995 | locus YER167W, strain BCK2, hits give low values 0.96 | locus YFR010W, strain ubp6, hits give low values 0.999 | locus YGL078C, strain dbp3, hits give low values 1.03 | locus YGL086W, strain mad1, hits give low values 0.968 | locus YGL167C, strain pmr1, hits give low values 0.995 | locus YGL173C, strain kem1, hits give low values 0.983 | locus YGL227W, strain vid30, hits give low values 0.993 | locus YGL240W, strain doc1, hits give low values 0.945 | locus YGL248W, strain PDE1, hits give low values 1.01 | locus YGL253W, strain hxk2, hits give low values 1 | locus YGR078C, strain PAC10, hits give low values 0.984 | locus YGR135W, strain pre9, hits give low values 0.973 | locus YGR252W, strain gcn5, hits give low values 1 | locus YHR013C, strain ard1, hits give low values 0.931 | locus YHR027C, strain rpn1, hits give low values 1 | locus YHR030C, strain SLT2, hits give low values 1.01 and 1.06 | locus YHR079C, strain IRE1 (second series), hits give low values 1.01 | locus YHR079C, strain IRE1, hits give low values 1.05 | locus YHR094C, strain hxt1, hits give low values 1.02 | locus YHR129C, strain ARP1, hits give low values 1 | locus YHR142W, strain chs7, hits give low values 1.01 | locus YHR200W, strain rpn10, hits give low values 0.986 | locus YIL066C, strain RNR3, hits give low values 0.98 | locus YIL073C, strain SPO22, hits give low values 1.12 | locus YIL125W, strain kgd1, hits give low values 1.02 | locus YIR030C, strain dcg1, hits give low values 1.01 | locus YJL092W, strain hpr5, hits give low values 0.992 | locus YJL095W, strain BCK1 (second series), hits give low values 0.994 | locus YJL095W, strain BCK1, hits give low values 0.982 and 1.06 | locus YJL115W, strain asf1, hits give low values 0.977 | locus YJL129C, strain trk1, hits give low values 0.949 | locus YJL134W, strain LCB3, hits give low values 1 | locus YJL154C, strain vps35, hits give low values 0.995 | locus YJL164C, strain tpk1, hits give low values 0.986 | locus YJL166W, strain qcr8, hits give low values 0.966 | locus YJL168C, strain set2, hits give low values 1 | locus YJL187C, strain SWE1 (second series), hits give low values 1
